In PubChem BioAssay (NCATS):
Inconclusive results are not listed. The source made the active and inactive calls. Calls come from the whole dose curve; as a rule, active = well fitted cell-killing curve with a large enough effect; inconclusive = small, poorly fitted or top-dose-only effect, or effect the other way; inactive = no such curve, though single readings can be large or run the other way.

Assay: Quantitative High-Throughput drug screen in 47 multiple myeloma cell lines against the NCATS MIPE library collection: KMS12BM_JCRB cell viability assay (AID 1918971); note: nearly all actives have a fitted effect of over 35% in size
Settings: KMS12BM myeloma viability, CellTiter-Glo ATP, 48 h; series mostly up to 45.8 µM
Source text: PI: Beverly A. Mock Ph.D.
Laboratory of Cancer Biology and Genetics,
Center for Cancer Research, National Cancer Institute,
National Institute of Health, Bethesda, Maryland
Drug resistance and disease progression are common in multiple myeloma (MM) patients, underscoring the need for new therapeutic combinations. […] We hypothesized that effective combinations would reduce MYC expression and enhance p16 activity. […] These preclinical data identify potentially useful drug combinations for evaluation in drug-resistant MM and reveal potential mechanisms of combined drug sensitivity.
Described herein is the primary MIPE qHTS used to cherrypick compounds. Validated compounds were then further tested for potential synergistic activiy.
[1] Peat TJ, Gaikwad SM, Dubois W, Gyabaah-Kessie N, Zhang S, Gorjifard S, Phyo Z, Andres M, Hughitt VK, Simpson RM, Miller MA, Girvin AT, Taylor A, Williams D, D'Antonio N, Zhang Y, Rajagopalan A, Flietner E, Wilson K, Zhang X, Shinn P, Klumpp-Thomas C, McKnight C, Itkin Z, Chen L, Kazandijian D, Zhang J, Michalowski AM, Simmons JK, Keats J, Thomas CJ, Mock BA. Drug combinations identified by high-throughput screening promote cell cycle transition and upregulate Smad pathways in myeloma. Cancer Lett. 2023 Aug 1;568:216284. doi: 10.1016/j.canlet.2023.216284. Epub 2023 Jun 24. PMID: 37356470; PMCID: PMC10408729.
SEQUENCE No. (e.g., 1, 2, 3, etc.); […] (e.g., Cells, Incubation, Reagent, etc.); VALUE and DESCRIPTION.
1; Cells; 5 uL; white, solid bottom 1536-well Greiner assay plate.
2; Compounds; 23 nL; Kalypsis pin tool (Wako USA) equipped with a 1536-well pin head to transfer to the assay plates.
3; Incubation; 48 hours; 37C incubation.
4; Reagent;5uL; CellTiter Glo (Promega).
5; Detector; 425V; Luminescence; Viewlux PerkinElmer.
NOTES (numbers refer to Sequence numbers above)
1. The cell-based screening methods employed in this study were like those previously published. Briefly, the corresponding myeloma cell lines were screened in 1,536-well plates with 500 cells, 5-uL per well for inhibition of cell viability (assessed by measuring ATP levels with CellTiterGlo).
2. NCATS MIPE 4.0 library of approved and investigational drugs were added using the Kalypsis pin tool. Wells treated with DMSO only for 100% viability and media only wells for 0% viability were used as controls.
3. The assay plates were covered and incubated for 48 hours in a 37C, 5% CO2 incubator with controlled humidity.
4. After 48 hours, CellTilter-GloTM luminescent substrate mix (Promega) reagent was added to the assay plate and plates we incubated for 5 min at room temperature.
5. Signal was measured as median relative luminescence units on a ViewLux (PerkinElmer) multiplate reader.
[1] Heske CM, Davis MI, Baumgart JT, Wilson K, Gormally MV, Chen L, Zhang X, Ceribelli M, Duveau DY, Guha R, Ferrer M, Arnaldez FI, Ji J, Tran HL, Zhang Y, Mendoza A, Helman LJ, Thomas CJ. Matrix Screen Identifies Synergistic Combination of PARP Inhibitors and Nicotinamide Phosphoribosyltransferase (NAMPT) Inhibitors in Ewing Sarcoma. Clin Cancer Res. 2017 Dec 1;23(23):7301-7311. doi: 10.1158/1078-0432.CCR-17-1121. Epub 2017 Sep 12. PMID: 28899971; PMCID: PMC6636827.
Potency is the fitted concentration of half-maximal effect.

Compound | Potency
NNC(=O)c1ccncc1 | inactive
CCCCOc1ccc(CC(=O)NO)cc1 | 20.9 µM (active)
COC(=O)Nc1nc2ccc(Sc3ccccc3)cc2[nH]1 | 2.35 µM (active)
O=C(N[C@H](CO)[C@H](O)c1ccc([N+](=O)[O-])cc1)C(Cl)Cl | inactive
CC(C)NCC(O)c1ccc(NS(C)(=O)=O)cc1 (stereo not given) | inactive
CCn1cc(C(=O)O)c(=O)c2cc(F)c(N3CCN(C)CC3)cc21 | 2.64 µM (active)
CC(C)(C)C(=O)OCOP(=O)(COCCn1cnc2c(N)ncnc21)OCOC(=O)C(C)(C)C | 0.935 µM (active)
CCOCC(O)COc1ccc(NC(=O)CC[S+](C)C)cc1 (stereo not given) | inactive
CN1CCCC(n2nc(Cc3ccc(Cl)cc3)c3ccccc3c2=O)CC1 (stereo not given) | 4.18 µM (active)
COc1cc2c(Nc3ccc(Br)cc3F)ncnc2cc1OCC1CCN(C)CC1 | 18.7 µM (active)
CCCc1nc(C)c2c(=O)[nH]c(-c3cc(S(=O)(=O)N4CCN(CC)CC4)ccc3OCC)nn12 | 5.26 µM (active)
CC(C)Cn1cnc2c(N)nc3ccccc3c21 | 14.8 µM (active)
CCCc1cc(C(N)=S)ccn1 | inactive
CN(C)c1ccc(C(=C2C=CC(=[N+](C)C)C=C2)c2ccc(N(C)C)cc2)cc1 | 0.0662 µM (active)
CNCC[C@H](Oc1cccc2ccccc12)c1cccs1 | 18.7 µM (active)
CCN[C@H]1C[C@H](C)S(=O)(=O)c2sc(S(N)(=O)=O)cc21 | inactive
N=C(N)c1ccc(OCCCCCOc2ccc(C(=N)N)cc2)cc1 | 5.9 µM (active)
CN(C)CCc1c[nH]c2ccc(CS(=O)(=O)N3CCCC3)cc12 | inactive
C[C@@H]1CN(c2c(F)c(N)c3c(=O)c(C(=O)O)cn(C4CC4)c3c2F)C[C@H](C)N1 | inactive
O=NN(CCCl)C(=O)NC1CCCCC1 | inactive

Compound | Potency
Cc1ccc(S(=O)(=O)N[C@@H](Cc2ccccc2)C(=O)CCl)cc1 | 18.7 µM (active)
CNS(=O)(=O)Cc1ccc2[nH]cc(CCN(C)C)c2c1 | inactive
Cc1oc(=O)oc1CN1CCN(c2cc3c(cc2F)c(=O)c(C(=O)O)c2n3C(C)S2)CC1 (stereo not given) | 13.2 µM (active)
C#CCN[C@@H]1CCc2ccccc21 | 11.8 µM (active)
CNNCc1ccc(C(=O)NC(C)C)cc1 | 4.69 µM (active)
O=C(O)c1ccc(-n2nc(-c3ccccc3O)nc2-c2ccccc2O)cc1 | 20.9 µM (active)
CC(C)(C)NC(=O)[C@H]1CC[C@H]2[C@@H]3CC[C@H]4NC(=O)C=C[C@]4(C)[C@H]3CC[C@]12C | inactive
COc1nc(N)nc2c1ncn2[C@@H]1O[C@H](CO)[C@@H](O)[C@@H]1O | inactive
CC(C)OC(=O)OCOP(=O)(CO[C@H](C)Cn1cnc2c(N)ncnc21)OCOC(=O)OC(C)C | 7.43 µM (active)
CC(C)C[C@H](NC(=O)[C@H](CCc1ccccc1)NC(=O)CN1CCOCC1)C(=O)N[C@@H](Cc1ccccc1)C(=O)N[C@@H](CC(C)C)C(=O)[C@@]1(C)CO1 | 0.0053 µM (active)
CCCCS(=N)(=O)CCC(N)C(=O)O (stereo not given) | inactive
CO[C@@H]1[C@@H](OC(N)=O)[C@@H](O)[C@H](Oc2ccc3c(O)c(NC(=O)c4ccc(O)c(CC=C(C)C)c4)c(=O)oc3c2C)OC1(C)C | 2.96 µM (active)
CCN(CC)CCn1c(=O)c(Cc2ccc(OC)cc2)nc2ccccc21 | inactive
Nc1nc(N)nc(-c2cc(Cl)ccc2Cl)n1 | inactive
Cc1cccc(N(C)C(=S)Oc2ccc3ccccc3c2)c1 | inactive
CNC1CCCN(c2c(F)cc3c(=O)c(C(=O)O)cn(C4CC4)c3c2OC)C1 (stereo not given) | inactive
CCCCc1oc2ccc(NS(C)(=O)=O)cc2c1C(=O)c1ccc(OCCCN(CCCC)CCCC)cc1 | 14.8 µM (active)
CCc1c2c(nc3ccc(OC(=O)N4CCC(N5CCCCC5)CC4)cc13)-c1cc3c(c(=O)n1C2)COC(=O)[C@]3(O)CC | 0.264 µM (active)
C[C@@H]1C[C@H]2[C@@H]3CCC4=CC(=O)C=C[C@]4(C)[C@@]3(Cl)[C@@H](O)C[C@]2(C)[C@@]1(OC(=O)c1ccco1)C(=O)CCl | 18.7 µM (active)
COc1cc2ncnc(Nc3cccc(Cl)c3)c2cc1OC | 26.4 µM (active)
